Screening data deposited in PubChem BioAssay by National Center for Advancing Translational Sciences (NCATS).
Hits are enriched below; roughly 21% of the tested compounds scored in any of these assays.
IL1B secr inh: qHTS for Inhibitors of Inflammasome Signaling: IL-1-beta AlphaLISA Primary Screen; THP-1 LPS/ATP IL-1B secretion, AlphaLISA, 16 h; active compounds read low; activity change, % at 57.5 µM; 4.7% of 360,000 active; AID 743279, 2014; in the data active = activity change below about -50%; inconclusive = mostly about -30% to -49%; also: % is scaled to controls: 0 for no effect and ±100 for the full control effect
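Secreted IL-1B measured by AlphaLISA bead assay after 16 h compound exposure of THP-1 cells; compounds (final up to 57.5 uM) added 1 h before LPS (250 ng/mL) and ATP (1.25 mM) stimulation; lower signal means less secretion.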
DRD3 antagonist: qHTS of D3 Dopamine Receptor Antagonist: qHTS. max response, negative = inhibition, %. 2.5% of 360,000 active. D3R cells, DiscoveRx beta-arrestin luminescence, antagonist mode; active compounds read low. D(3) dopamine receptor (Homo sapiens), P35462. AID 652054, 2013; in the data active = max response below about -50%; inconclusive = no clear call, values can overlap the other calls; also: % is scaled to controls: 0 for no effect and ±100 for the full control effect
Target sequence (P35462 whole entry, looked up): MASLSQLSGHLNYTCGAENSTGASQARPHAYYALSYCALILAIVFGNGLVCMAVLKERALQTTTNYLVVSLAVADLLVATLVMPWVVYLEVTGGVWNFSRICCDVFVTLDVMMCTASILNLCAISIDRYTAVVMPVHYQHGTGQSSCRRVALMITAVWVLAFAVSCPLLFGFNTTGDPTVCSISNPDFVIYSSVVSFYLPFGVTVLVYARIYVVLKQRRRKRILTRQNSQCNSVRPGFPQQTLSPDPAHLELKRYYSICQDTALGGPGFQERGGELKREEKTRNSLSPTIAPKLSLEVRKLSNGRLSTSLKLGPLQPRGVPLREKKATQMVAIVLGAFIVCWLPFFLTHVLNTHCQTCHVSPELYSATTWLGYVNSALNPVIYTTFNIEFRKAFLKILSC
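Cells plated overnight at 1500 cells/well, then exposed to library compounds with dopamine controls for 90 minutes at 37 degrees C. DiscoveRx reagent added for 30–60 minutes at room temperature; luminescence read, quantitative HTS format.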
DT40 TDP1 CPT: qHTS for Inhibitors of human tyrosyl-DNA phosphodiesterase 1 (TDP1): qHTS in cells in presence of CPT. chicken DT40 Tdp1-/-;hTDP1 cells + 20 nM CPT, ATP luminescence, 48 h. Potency, µM (top dose mostly 46.2 µM), for the others: at the highest dose activity change, negative = growth inhibition, hits mostly inhibitors. 12% of 420,000 active; also: potency is read from the fitted curve at half-maximal effect; % is scaled to controls: 0 for no effect and ±100 for the full control effect; nearly all actives have a fitted effect of over 55% in size
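Chicken DT40 Tdp1-/- cells stably complemented with human TDP1 were seeded at 400 cells/well in medium containing 20 nM camptothecin, exposed to pin-transferred compounds, and grown at 37 °C for at least 48 hr. Viability was read as ATP luminescence.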
D3 ag: qHTS of D3 Dopamine Receptor Agonist: qHTS; max activation, %; 0.58% of 410,000 active; D(3) dopamine receptor (Homo sapiens), P35462; D3R DiscoveRx beta-arrestin cells, luminescence, 90 min; in the data active = max activation above about 30%; also: 0% is about no effect
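Cells at 1500/well, incubated overnight, then treated with pinned compounds (dopamine as control) for 90 min at 37 degrees C. DiscoveRx reagent added for 30 - 60 minutes at room temperature; luminescence read.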
TDP1 cell noCPT: qHTS for Inhibitors of human tyrosyl-DNA phosphodiesterase 1 (TDP1): qHTS in cells in absence of CPT; Potency, µM (highest dose often 46.2 µM), for the others: top-dose activity change, negative = growth inhibition, usual class: inhibitors; 15% of 420,000 active; DT40 Tdp1-/- hTDP1 cells, no CPT, ATP luminescence, 48 h; also: potency is read from the fitted curve at half-maximal effect; % is scaled to controls: 0 for no effect and ±100 for the full control effect; nearly all actives have a fitted effect of over 55% in size
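Compound effects on proliferation are scored in DT40 Tdp1-/-;hTDP1 cells in the absence of CPT. ATP levels (CellTiter-Glo luminescence) are recorded after a ≥48 hr, 37 °C incubation.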
ClpP mod: qHTS Assay for Activators of ClpP. ATP-dependent Clp protease proteolytic subunit (Bacillus subtilis (strain 168)), P80244. purified B. subtilis ClpP, FRET peptide cleavage, 20 min. Potency, µM (highest dose often 57.5 µM), inactives show top-dose activity change, negative = active. 1.9% of 340,000 active; active = well fitted falling curve with a large enough effect; inconclusive = small, poorly fitted or top-dose-only effect; inactive = no such curve, though single readings can be large or run the other way; also: potency is read from the fitted curve at half-maximal effect; the source files actives as falling curves though it sought activators and does not explain the sign; nearly all actives have a fitted effect of over 65% in size
Target sequence (P80244 whole entry, looked up): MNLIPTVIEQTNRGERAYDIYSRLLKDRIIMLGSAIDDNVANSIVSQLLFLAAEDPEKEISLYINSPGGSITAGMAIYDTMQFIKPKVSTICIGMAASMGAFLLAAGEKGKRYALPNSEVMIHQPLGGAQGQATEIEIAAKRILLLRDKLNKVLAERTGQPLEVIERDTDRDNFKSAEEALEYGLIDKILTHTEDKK
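FRET quenching reversal measured ClpP activation: 10 microg/mL B. subtilis ClpP at pH 8 with the FRET-FV decapeptide, read at 430 nm after 320 nm excitation. The 20-min minus 0-min signal was scaled between DMSO/no-enzyme wells and ADEP (5.8 microM final).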
Starred values were filed as active, the others as inactive; ? = inconclusive; / = no result shown; ! = not active in a repeat. Unless noted, calls follow the shape of the dose curve; as a rule, active = well fitted inhibition curve with a large enough effect; inconclusive = small, poorly fitted or top-dose-only effect; inactive = flat fitted curve, though single readings scatter.

SMILES	IL1B secr inh	DRD3 antagonist	DT40 TDP1 CPT	D3 ag	TDP1 cell noCPT	ClpP mod
NC(=O)C1CCN(C(c2ccccc2)c2nnnn2C2CCCC2)CC1 (configuration not stated)	-6.3	-2.5	8.4%	-4.5	-14.9%	-3.1%
Cc1oc2ncn(C)c(=O)c2c1C(=O)NCCCN(Cc1ccccc1)C(C)C	/	/	8.0%	5.3	3.4%	-0.2%
O=C(CCN1C(=O)C2C3C=CC(C3)C2C1=O)N1CCN(c2ccccn2)CC1 (configuration not stated)	-5.8	-4.3	1.9%	-10.2	-17.6%	15.8µM*
Cc1ccc2occ(CC(=O)Nc3c(C(=O)Nc4ccc(Cl)cc4)oc4ccccc34)c2c1	/	/	?	7.8	?	17.8µM*
CCOc1ccc(-c2nnc(SCC(=O)Nc3cc(C)on3)o2)cc1	0.0	5.3	8.2µM*	1.0	?	/
COc1ccc(CNC(=O)CN(C)S(=O)(=O)c2ccc3c(c2)c(=O)n(C)c(=O)n3C)cc1	28.3	6.9	?	1.7	16.4µM*!	-5.5%
Oc1ccc(/C=N/Nc2nc(N3CCCCCC3)nc(N3CCCCCC3)n2)c(O)c1	-98.6*	55.1	?	37.2*	?	/
Cc1cc(=O)n2nc(N(C)CC(=O)NCc3ccccc3C)sc2n1	/	/	-29.0%	-10.4	-4.8%	0.8%
O=C(NNc1nc(-c2ccccc2)cs1)c1ccccc1	-14.3	-18.4	?	-3.2	20.6µM*	-4.4%
COc1ccc(-n2nc(C(=O)NCC(=O)N3CCCC(C)C3)c3ccccc3c2=O)cc1 (configuration not stated)	-10.4	2.1	-14.1%	4.2	20.6µM*	/
Cc1cc2n(n1)CCC(=O)N2Cc1ccc(C(=O)Nc2ccc(F)cc2F)cc1	/	/	?	-18.7	?	1.9%
O=C(CSc1nnc2c(n1)[nH]c1ccccc12)N1CCCCC1	11.2	3.5	-0.5%	-5.0	-27.1%	/
COc1cc(OC)cc(C(=O)NC(=S)NNC(=O)Cc2cccs2)c1	6.5	20.3	?	1.6	?	-1.1%
O=C(NNc1ccc([N+](=O)[O-])cc1[N+](=O)[O-])c1ccco1	-61.9*	?	14.6µM*	0.4	20.6µM*	-1.4%
COc1cc(C(=O)Nc2ccccc2C(=O)NCc2cccnc2)cc(OC)c1OC	-57.9*	1.7	0.5%	-2.6	?	/
CC(C)(C)c1ccc(S(=O)(=O)N2CCN(c3nc(-c4cccs4)nc4ccccc34)CC2)cc1	/	/	-11.9%	/	?	?
Cn1c(=O)n(C)c2cc(/C=N/NC(=O)c3ccc(Cl)cc3)ccc21	0.0	?	?	-13.0	?	-5.1%
CC(C)c1ccc(C2c3c(-c4ccccc4O)n[nH]c3C(=O)N2Cc2ccncc2)cc1 (configuration not stated)	/	/	?	3.3	?	0.4%
COc1cccc(NC(=O)CN(C)C(=O)c2cc(S(=O)(=O)N3CCCCCC3)ccc2OC)c1	-18.7	-9.8	-25.4%	1.3	-24.7%	-3.7%
CC1(C)CC(=O)C=C(C(=O)N2CCCC(C(=O)c3cccc(Cl)c3)C2)O1 (configuration not stated)	-1.0	-0.7	?	-3.3	?	1.4%
O=C(CSc1nnnn1C1CCCC1)Nc1cccc(NC(=O)c2ccco2)c1	-3.2	8.7	-29.0%	3.5	?	0.1%
Cc1ccc(C(=O)CC(=O)c2ccc(C)cc2O)cc1	-11.9	-77.4*	?	-6.1	18.4µM*	0.1%
CCCn1ccc2c(OCC(=O)NCc3ccccc3Cl)cccc2c1=O	/	/	?	4.3	23.1µM*	-24.6%
COc1ccc(OC)c(-c2cc(C3CCN(c4cc(Cl)nc(N)n4)CC3)[nH]n2)c1	-6.0	22.0	13µM*	18.2	20.6µM*	?
COCCNC(=O)/C(C#N)=C/c1c(N2CCCCCC2)nc2c(C)cccn2c1=O	-20.7	6.1	?	4.3	14.6µM*	0.4%
SMILES	IL1B secr inh	DRD3 antagonist	DT40 TDP1 CPT	D3 ag	TDP1 cell noCPT	ClpP mod
O=C(NCCc1ccccc1)C(c1cccs1)N(C(=O)CCl)c1ccc(Cl)cc1 (configuration not stated)	-97.9*	-11.6	1.84µM*	-10.1	1.64µM*	1.4%
CCC(C)(C)NC(=O)C1CCN(S(=O)(=O)c2c(C)noc2/C=C/c2ccc(C)cc2)CC1	/	/	23.1µM*	-14.4	?	?
Cc1cc(-n2c(C)cc(C(=O)COc3ccc(F)c(F)c3)c2C)no1	-23.8	7.5	23.1µM*	-9.8	20.6µM*	1.8%
COc1ccccc1NC(=O)c1ncoc1-c1ccco1	/	/	-10.6%	9.3	-0.4%	132.4%
CC[C@@]1(C(=O)OC)N[C@H](CN(C)C(=O)C2CCCCC2)[C@@H]2C(=O)N(Cc3ccccc3)C(=O)[C@@H]21	-5.0	20.7	1.1%	-13.0	-1.1%	-1.7%
O=C(NCC(c1ccco1)N1CCc2ccccc21)c1ccccc1Br (configuration not stated)	-6.9	-20.1	20.6µM*	3.8	?	-0.9%
CC[C@H]1C=C[C@@H](C(C(=O)OC)C(=O)OC)CN1C(C)=O	49.6	-7.5	?	4.4	-29.5%	-0.9%
Cc1cc(C)c2c(C)c(C(=O)N3CCC(c4nc5ccccc5s4)CC3)oc2c1	/	/	?	4.1	?	-1.0%
COc1ccc(-c2nc3n(n2)C(c2ccc(OC)c(OC)c2)C(C(=O)Nc2cccnc2)=C(C)N3)cc1 (configuration not stated)	/	/	-11.5%	8.5	-4.1%	-11.0%
Cc1ccc(Cl)cc1-n1ncc2c(N3CCCCCC3)ncnc21	/	/	5.8µM*	-1.6	8.2µM*	-8.9%
COc1ccc(OCC(=O)N/N=C\c2ccco2)cc1	-24.9	4.5	-9.8%	0.8	-12.8%	-0.6%
CC(=O)Nc1ccc(/C=C/C(=O)c2ccc(-n3nncc3-c3ccccc3)cc2)cc1	/	/	5.62µM*	/	10µM*	-7.8%
COc1ccc(-c2cc3nc(C)c(CCC(=O)NCc4ccco4)c(C)n3n2)c(OC)c1	-22.8	3.5	?	-6.2	?	?
O=c1c(=Nc2ccccc2O)c(=O)c2ccccc12	-16.3	-4.7	7.31µM*	-4.6	11.6µM*	/
CCCN1C(=O)c2[nH]nc(-c3ccccc3)c2C1c1cccc(O)c1 (configuration not stated)	/	/	18.4µM*	11.2	23.1µM*	2.0%
Nc1nnc(SCC(=O)c2ccco2)s1	11.0	17.7	-4.4%	-2.3	-5.9%	0.1%
Cc1ccc(-c2cc(Cc3ccccc3)c(=O)[nH]n2)cc1	-5.6	3.1	?	-9.6	?	0.0%
Cn1cc(Br)c(C(=O)N/N=C/c2cc3ccccc3nc2Cl)n1	-24.2	3.2	?	3.4	20.6µM*	-0.1%
